Test results published in PubChem BioAssay (NCI).
About 83,000 compounds went through this panel and 20% of them were active in at least one assay; those are over-represented in the sample as a whole.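 Assay: single dose, 48 h. Readout: percent growth (0 = no net growth; negative = cell death). Active: <10.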 Active and inactive are the calls of the source.

Columns and labels:
Experiment in all cases: NCI-60 one-dose screen, 48 h (100 = growth as untreated, 0 = no growth, -100 = all killed)
Details in all cases: 10 µM unless noted
[1] = test system: HCT-15 colon
[2] = test system: HT29 colon
[3] = test system: SNB-75 CNS
[4] = test system: SNB-19 CNS
[5] = test system: U251 CNS
[6] = test system: PC-3 prostate
[7] = test system: UACC-62 melanoma
[8] = test system: LOX IMVI melanoma
[9] = test system: SK-MEL-28 melanoma

Measured: growth

Cc1ccc(-c2onc3c(=O)[nH]nc(-c4ccccc4)c23)cc1
inactive: [1] 31.7% | [3] 10.1% | [4] 31.3% | [5] 20.3% | [6] 25.8% | [7] 44.8% | [8] 37.6% | [9] 66.9%
active: [2] -3.08%

COc1cc(-c2nn(-c3ccc(C)cc3)cc2C(=O)O)ccc1O
inactive: [1] 99.4% | [2] 107% | [3] 87.5% | [4] 97.7% | [5] 108% | [6] 91% | [7] 96.1% | [8] 86% | [9] 104%

Cc1nn(-c2cc(=O)[nH]c3ccc(Cl)cc23)c(N)c1C#N
inactive: [1] 103% | [2] 110% | [3] 61.2% | [4] 108% | [5] 102% | [6] 95.6% | [7] 98.8% | [8] 92.9% | [9] 115%

COc1cc(-c2nc3ccccc3[nH]2)ccc1OCC(=O)N=Nc1c(O)[nH]c2ccc(Cl)cc12
active: [2] -59% | [3] -88.4% | [4] -93.1% | [5] -95% | [6] -73% | [7] -64.3% | [8] -97.1% | [9] -65.4%
inactive: [1] 77.4%

N#Cc1nnn(-c2ccc(S(N)(=O)=O)cc2)c1NC(=O)CCl
inactive: [1] 96% | [2] 102% | [3] 85.5% | [4] 96.3% | [5] 92.3% | [6] 89.7% | [7] 96.6% | [8] 94.6% | [9] 104%

COc1cc2c(cc1-c1c(C)noc1C)ncc1nc(C3CCOCC3)n([C@H](C)COC(F)F)c12
inactive: [1] 22.8% | [2] 24.5% | [3] 29.9% | [4] 47.6% | [5] 51.8% | [6] 34.3% | [7] 17.8% | [8] 12.6% | [9] 55.8%

Oc1cccc2ccc(N/N=C/c3cc(CN4CCOCC4)c(O)c4ncccc34)nc12
inactive: [1] 26.2% | [2] 17.6% | [3] 35.9% | [4] 23.9% | [6] 28.5% | [9] 24%
active: [5] 5.22% | [7] 2.18% | [8] -71.1%

Cc1cc(N2CCN(C)CC2)nc(NC2CCCC(Nc3ccnc4cc(Cl)ccc34)C2)n1 (stereo unspecified)
active: [1] -35.7% | [2] -53.1% | [3] -25.6% | [4] 9.07% | [5] -51.4% | [6] 8.55% | [7] -90.7% | [8] -81.8% | [9] -75.8%

CCN=C1C=CC(=C(c2ccc(N)cc2)c2ccc(N(CC)CC)c(C)c2)C=C1
inactive: [4] 11.5%
active: [1] 7.26% | [2] 5.82% | [3] -28.4% | [5] -19% | [6] -5.29% | [7] -36.6% | [8] -56.2% | [9] -19.1%

CC(=O)Nc1ccc(S(=O)(=O)Nc2cccc(-c3nc(-c4ccc(NC(=O)c5cccnc5)cc4Cl)no3)c2)cc1
active: [2] 9.79%
inactive: [1] 88.3% | [3] 27.6% | [4] 37.7% | [5] 29.7% | [6] 25.8% | [7] 37.4% | [8] 40.2% | [9] 50.6%

COc1cc2c(cc1-c1c(C)noc1C)ncc1nc(C3CCCCC3)n([C@H](C)COC(F)F)c12
inactive: [1] 15.1% | [2] 19.3% | [3] 41% | [4] 45.4% | [5] 45.7% | [6] 35% | [7] 22.8% | [8] 11% | [9] 49.9%

O=C1OC(c2ccccc2)C(O)=C1c1ccccc1 (stereo unspecified)
inactive: [1] 108% | [2] 111% | [3] 102% | [4] 105% | [5] 100% | [6] 99.1% | [7] 104% | [8] 113% | [9] 120%

CCOc1cc2ncc(C#N)c(Nc3ccc(F)c(Cl)c3)c2cc1NC(=O)CC1CCSS1 (stereo unspecified)
active: [1] -71.1% | [2] -72.5% | [3] -72% | [4] -34.5% | [5] -58.9% | [6] -72.6% | [7] -66% | [8] -81.2% | [9] -79.1%

C#CC(F)(F)[C@]1(O)CC[C@H]2[C@@H]3CCC4=CC(=O)CCC4=C3[C@@H](c3ccc(C4CC4)cc3)C[C@@]21C
inactive: [1] 59.3% | [4] 46.1% | [7] 26.7% | [9] 90.2%
active: [2] -63.9% | [3] -15.9% | [5] -32.2% | [6] -53.8% | [8] -84.6%

COc1ccc(O)c(N=Nc2nccs2)c1
inactive: [1] 67.3% | [2] 79.7% | [3] 91% | [4] 94.9% | [5] 54.4% | [6] 67.3% | [7] 89.8% | [8] 60.9% | [9] 115%

CN(C)c1ccc(N=Nc2ccccn2)c(O)c1
active: [7] -28.3% | [8] 8.14%
inactive: [1] 31.6% | [2] 24.1% | [3] 42.7% | [4] 18.6% | [5] 11.7% | [6] 33.8% | [9] 32.8%

CC(C)C[C@@H](NC(=O)[C@@H](Cc1ccccc1)NC(=O)c1cnccn1)B1Oc2ccc(C[C@H](NC(=O)[C@H](Cc3ccc4c(c3)OB([C@@H](CC(C)C)NC(=O)[C@@H](Cc3ccccc3)NC(=O)c3cnccn3)O4)NC(=O)[C@@H](N)CC3CCC4OB([C@@H](CC(C)C)NC(=O)[C@@H](CC5CCCCC5)NC(=O)C5CNCCN5)OC4C3)C(=O)NCCCC[C@@H]3NC(=O)[C@@H](Cc4ccccc4)NC(=O)[C@H](CC(=O)O)NC(=O)CNC(=O)[C@H](CCCNC(=N)N)NC3=O)cc2O1 (stereo partly specified)
active: [1] -49.1% | [2] -61.9% | [3] -64% | [4] -24.7% | [5] -58.4% | [6] -48.4% | [7] -73.8% | [8] -87.9% | [9] -31.7%

O=CNc1ccc2c(c1)Cc1cccc(NC=O)c1-2
inactive: [1] 91.8% | [2] 96.2% | [3] 90.7% | [4] 102% | [5] 95.1% | [6] 95.2% | [7] 72.1% | [8] 90.5% | [9] 112%

CC(=O)c1cc2c(N)c(C(=O)Nc3cccc(F)c3C)sc2nc1C
inactive: [1] 85% | [2] 81.6% | [3] 68.1% | [4] 83.1% | [5] 93.3% | [6] 81.4% | [7] 52.1% | [8] 96.9% | [9] 97.4%

CSc1nc2c(c(=O)[nH]1)C1(C(=O)Nc3ccccc31)c1c(nc(SC)[nH]c1=O)N2
inactive: [1] 107% | [2] 112% | [3] 99.5% | [4] 106% | [5] 97.9% | [6] 107% | [7] 99.8% | [8] 102% | [9] 105%

C#CC(F)(F)[C@]1(O)CC[C@H]2[C@@H]3CCC4=CC(=O)CCC4=C3[C@@H](c3ccc(C(C)=O)cc3)C[C@@]21C
active: [2] 1.5%
inactive: [1] 89.6% | [3] 73.7% | [4] 95.6% | [5] 75.5% | [6] 37% | [7] 80.2% | [8] 48.9% | [9] 107%

CC1C(/C=N/Nc2ccccc2)C(C#N)(C#N)C1(C#N)C#N (stereo unspecified)
inactive: [1] 69.2% | [2] 97.6% | [3] 71.7% | [4] 98.6% | [5] 101% | [6] 65.9% | [8] 38.7% | [9] 100%
active: [7] 5.25%

Cn1ccnc1C(=O)/C=C/c1ccc(CC(=O)Nc2ccccc2)cc1
inactive: [3] 11.3% | [4] 10.3% | [6] 25.7% | [7] 26.7% | [9] 55%
active: [1] 6.26% | [2] 5.1% | [5] 7.03% | [8] 8.77%

CCN1CCN(c2nc(NCCNc3ccnc4cc(Cl)ccc34)c3ccccc3n2)CC1
inactive: [3] 44.7% | [4] 14.4% | [6] 24.7%
active: [1] 7.08% | [2] -14.1% | [5] -16.7% | [7] -87.9% | [8] -62.9% | [9] -60.1%

CC1=C[C@H]2c3c(c(O)c(O)c4oc(-c5ccccc5)cc(=O)c34)[C@H](c3cc(O)c(O)c4oc(-c5ccccc5)cc(=O)c34)[C@H]2C(C)(C)C1
inactive: [1] 11.3% | [4] 11.9%
active: [2] 9.18% | [3] -8.01% | [5] 2.66% | [6] 5.35% | [7] -46.3% | [8] -86.5% | [9] 8%

O=C(/C=C/c1cc(CN2CCOCC2)c(O)c2ncccc12)c1cc(CN2CCOCC2)c(O)c2ncccc12
active: [5] 3.35%
inactive: [1] 16.2% | [2] 16.8% | [3] 32.2% | [4] 20.7% | [6] 23.7% | [7] 10.1% | [8] 19.3% | [9] 37%

COc1cc2c(cc1-c1c(C)noc1C)ncc1nc(C3CCOCC3)n([C@@H](C)COC(F)F)c12
inactive: [1] 24.5% | [2] 18.8% | [3] 28.7% | [4] 56.6% | [5] 53.3% | [6] 39.2% | [7] 20.7% | [8] 24.2% | [9] 53.5%

O=C(Cc1ccc(/C=C/C(=O)c2ncc[nH]2)cc1)Nc1ccc(F)cc1
inactive: [3] 20.4% | [4] 14.2% | [6] 32.9% | [7] 40.5% | [9] 87.2%
active: [1] 5.31% | [2] 3.91% | [5] 8.1% | [8] 2.77%

O=C(Cc1ccc(/C=C/C(=O)c2ncc[nH]2)cc1)Nc1ccccc1
active: [2] 4.83%
inactive: [1] 12.9% | [3] 58.4% | [4] 22.6% | [5] 11.3% | [6] 57.1% | [7] 68.5% | [8] 10.1% | [9] 98.9%
